Assay outcomes: PubChem, National Center for Advancing Translational Sciences (NCATS)
Coupling enz: counter-screen for Giardia aldolase inhibitors: coupling enzyme system | coupling enzyme system counterscreen, AmpLite Red fluorescence | activity change, negative = inhibition, % at 58.2 µM, hits read low | 290,000 tested, 0.67% active; in the data active = activity change below about -30%
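Counterscreen lacking aldolase: glyceraldehyde-3-phosphate coupling-enzyme reagent preincubated 10 min at RT with compound (at 57.5 uM final), then substrate/coupling system with AmpLite Red added; fluorescence read at 525/598 nm after 20 min RT.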
Sfp PPTase inh: blocks B. subtilis Sfp PPTase activity. Q9F4F7. Potency, µM, for inactives: largest response in the series, negative = inhibition, actives largely listed as inhibitors. Biochemical Sfp PPTase activity, qHTS. 310,000 tested, 3.5% active;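 note: the enzyme is Sfp with the accession as filed and its product quenches rhodamine fluorescence; potency is the fitted concentration of half-maximal effect; 0% = enzyme reaction without inhibitor and -100% = no enzyme wells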
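With Hepes-Na pH 7.6 buffer containing 10 mM MgCl2, Sfp (15 nM) modified BHQ-2-YbbR (12.5 uM) using rhodamine-CoA (5 uM). Two reads 30 minutes apart at 525/598 nm yielded each well's rate.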
KDM4E inh: blocks human JMJD2E demethylase activity; B2RXH2; JMJD2E catalytic domain, FDH-coupled NADH fluorescence (FDH is formaldehyde dehydrogenase); Potency, µM (highest dose often 57.1 µM), without a hit: top-dose activity change, negative = inhibition, hits mostly inhibitors; 230,000 tested, 1.6% active; AID 2147; active = well fitted inhibition curve with a large enough effect, not every such curve was filed as active; inconclusive = small, poorly fitted or top-dose-only effect, or another doubt; inactive = no such curve, though single readings can be large or run the other way;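 note: potency is the fitted concentration of half-maximal effect; 0% = wells with enzyme and -100% = buffer wells without enzyme; nearly all actives have a fitted effect of over 50% in size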
Target sequence (B2RXH2 1-337 limits assumed): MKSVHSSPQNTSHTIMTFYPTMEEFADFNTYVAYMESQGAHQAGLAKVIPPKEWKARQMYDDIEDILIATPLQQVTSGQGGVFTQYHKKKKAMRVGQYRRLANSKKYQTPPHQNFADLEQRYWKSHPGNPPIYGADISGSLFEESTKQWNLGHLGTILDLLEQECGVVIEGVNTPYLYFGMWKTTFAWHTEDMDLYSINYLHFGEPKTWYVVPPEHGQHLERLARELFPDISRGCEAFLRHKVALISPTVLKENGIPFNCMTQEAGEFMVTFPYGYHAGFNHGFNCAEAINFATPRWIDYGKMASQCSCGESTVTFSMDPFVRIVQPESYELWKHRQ
Tau ThT inhib: blocks human tau fibril formation measured by thioflavin T; P10636; recombinant tau K18 P301L, heparin-induced fibrillization, ThT fluorescence; Potency, µM (highest dose often 57.4 µM), for the others: at the highest dose activity, negative = inhibition, hits mostly inhibitors; 270,000 tested, 2.1% active; AID 1460; note: potency is the fitted concentration of half-maximal effect; nearly all actives have a fitted effect of over 55% in size
Target sequence (P10636 561-689 P618L limits assumed): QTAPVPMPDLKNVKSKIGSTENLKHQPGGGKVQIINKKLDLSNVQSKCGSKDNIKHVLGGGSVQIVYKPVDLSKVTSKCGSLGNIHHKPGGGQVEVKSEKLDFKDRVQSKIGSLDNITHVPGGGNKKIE
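Aggregation was driven by heparin (20 uM final) acting on recombinant tau […] bearing P301L in 100 mM sodium acetate pH 7; fibrils were detected with Thioflavin T.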
Tau fluor cs: counter-screen for tau fibril formation inhibitors; tau K18 P301L Alexa594 fluorescence, heparin fibrillization; Potency, µM (titrated, usually from 57.7 µM), for inactives: at the highest dose activity change, negative = decrease; 280,000 tested, 0.93% active; AID 1463; note: potency is the fitted concentration of half-maximal effect; nearly all actives have a fitted effect of over 55% in size
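Human tau K18 P301L (15 uM unlabeled, 0.24 uM Alexa 594-labeled) in 100 mM sodium acetate pH 7 with 20 uM heparin, 6 hr at 37 C. ThT 30 uM added, 1 hr ambient; Alexa 594 FP and total fluorescence read at 555/632 nm.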
Tau fibril FP: blocks human tau fibril formation measured by polarization; P10636; K18 P301L tau heparin fibrillization, Alexa594 FP, 6 h; Potency, µM (top dose mostly 57.7 µM), inactives show at the highest dose activity, negative = inhibition, hits mostly inhibitors; 280,000 tested, 0.39% active; AID 1468; note: potency is the fitted concentration of half-maximal effect; nearly all actives have a fitted effect of over 55% in size
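Human tau K18 […] P301L fragment, 15 uM unlabeled plus 0.24 uM Alexa 594-labeled tau (final), with compound and 20 uM heparin in 100 mM sodium acetate pH 7; 6 hr at 37 C, then Alexa 594 FP read.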
Starred values were filed as active, the others as inactive; ? = inconclusive; . = no result shown; [ ] = remark or other dose. In the library only some 5.3% were active in any assay of this set; here they are far more common. Unless noted, calls come from the whole dose curve; as a rule, active = well fitted curve in the direction sought with a large enough effect; inconclusive = small, poorly fitted or top-dose-only effect, or another doubt; inactive = no such curve, though single readings can be large; an effect the other way counts as inactive or inconclusive. Unless noted, % is set by controls: 0 for no effect and ±100 for the full control effect.

SMILES	Coupling enz	Sfp PPTase inh	KDM4E inh	Tau ThT inhib	Tau fluor cs	Tau fibril FP
Cc1cc(NC(=O)c2ccccc2F)n(-c2nc3ccccc3[nH]2)n1	1	11%	?	2%	-26%	-4%
COc1ccc(Cn2c(-c3ccco3)nc3c(c(=O)c4ccccc4n3C)c2=O)cc1	3	-18%	?	.	3%[0.0958 µM]	-4%[0.0958 µM]
CCOC(=O)CSc1n[nH]c(=S)s1	-2	?	10µM*	-11%	-12%	2%
Nc1ccccc1SCc1c(Cl)cccc1Cl	-2	22%	5%	3%	-2%	-6%
O=C1CC(c2ccccc2)=NN1c1nc(-c2ccccc2)cs1	5	5%	0%	10µM*	?	?
CC1(C)Cc2sc3c(=O)[nH]c(=S)[nH]c3c2CO1	1	28µM*	2%	.	4%	-1%
Cc1cccc(CNC(=O)CCCN2C(=O)COc3ccc(C)cc32)c1	.	.	.	-6%	-9%	-4%
COc1ccc(C2C(C#N)=C3NC(=O)c4c(sc5c4CCCCC5)N3C3=C2C(=O)CC(C)(C)C3)cc1 (centres undefined)	-19	56µM*	-25%	-12%	-5%	2%
Cc1ccc(O)c(CNc2cccc3cccnc23)c1	-19	?	-19%	?	14µM*[quencher]	3%
OCc1ccc(-c2ccc(-c3ccc(CO)s3)o2)s1	-1	-26%	.	?	?	13%
Cc1nn2c(-c3cccc(NC(=O)CSc4nc5ccccc5o4)c3)nnc2c2ccccc12	7	56µM*	?	?	-14%	2%
COc1cccc(/C=N/NC(=O)c2ccc3nc[nH]c3c2)c1O	1	30%	10µM*	?	-25%	-13%
O=C(O)COc1cccc2nsnc12	1	-6%	20µM*	-12%	0%	-4%
Cc1ccc2cccc(NC(=O)C(C)Oc3ccc(Cl)cc3Cl)c2n1 (centres undefined)	.	.	.	-16%	-29%	-11%
CC(=O)Nc1ccc(S(=O)(=O)Oc2ccc3c(c2)C(C)=CC(C)(C)N3)cc1	-4	-3%	4%	?	14µM*[quencher]	?
COc1ccc2oc(=O)cc(CN3CCN(C(=O)c4ccccc4)CC3)c2c1	.	.	.	1%	6%	-2%
O=[N+]([O-])c1ccc(-c2ccc(/C=N/c3c(-c4ccco4)nc4ccccn34)o2)cc1	-12	-11%	?	2.8µM*	?	0%
Cc1ccc(OCCOCCN2CCN(C)CC2)c(C(C)(C)C)c1	-2	50µM*	.	.	.	.
Cc1cccc(NC(=S)Nn2cnnc2)c1C	0	10µM*	5%	1%	4%	5%
S=c1[nH]nc(-c2ccco2)n1/N=C/C=C/c1ccco1	1	-42%	-13%	?	-1%	-5%
CN1CCc2ccc3c4c2[C@]1(C)Cc1cccc(c1-4)OCO3	-18	?	.	.	.	.
CCN(CC)S(=O)(=O)c1cccc(-c2cn3cc(C)ccc3n2)c1	-26	-20%	?	-9%	-20%	-6%
CC1CN(C(=S)c2cccc([N+](=O)[O-])c2)CC(C)O1 (centres undefined)	1	50µM*	3%	-9%	-10%	-7%
O=C(Nc1ccc(N2CCOCC2)cc1)c1cc2c(s1)CCCC2	-2	5%	10%	?	-23%	6%
O=C(O)c1cccc2c1-c1ccccc1/C2=N\Nc1ccccc1	11	13µM*	.	.	.	.
SMILES	Coupling enz	Sfp PPTase inh	KDM4E inh	Tau ThT inhib	Tau fluor cs	Tau fibril FP
CCOC(=O)c1ccc(N=Nc2c(C)c(C#N)c(O)[nH]c2=O)cc1	-1	2%	5%	1.4µM*	-29%	-5%
COc1cccc(-c2nc(NCC3CCCO3)c3ccccc3n2)c1O (centres undefined)	-1	12%	4%	?	20µM*[quencher]	19%
CC(C)NC(=O)Nc1cccs1	0	79µM*	0%	-9%	-6%	4%
CCCCc1ccc(NC(=S)Nc2ccc(Nc3ccc(OC)cc3)cc2)cc1	-12	?	1%	8.9µM*	7.9µM*[quencher]	?
COc1ccc(CCNCc2c(C(=O)O)c(C)n(Cc3ccccc3C)c2C)c(OC)c1	.	.	.	-2%	0%	-5%
COc1ccc(C2Nc3ccccc3C(=O)N2Cc2ccco2)cc1COc1ccc([N+](=O)[O-])cc1 (centres undefined)	-1	2%	-10%	-4%	?	-3%
COCCNc1nc(-c2c(C)noc2C)nc2ccccc12	7	1%	.	.	.	.
N#Cc1cccc(-c2nc(NCc3cccnc3)c3ccccc3n2)c1	-3	-7%	.	.	.	.
N#Cc1ccc(CSc2nnc(Cc3cccs3)n2Cc2ccco2)cc1	-7	14µM*	2%	?	1%	6%
NC(=O)c1ccc(N=Cc2ccc([N+](=O)[O-])s2)cc1	-31*	-4%	22µM*	?	-21%	-12%
O=C1/C(=C/c2cccnc2)SC(=S)N1CC1CCCO1 (centres undefined)	4	2%	-8%	-17%	-8%	-4%
CC(C)(C)Cc1nnc(NC(=O)Cc2ccc([N+](=O)[O-])cc2)s1	3	40µM*	-2%	-7%	-9%	-2%
COC(=O)[C@@]1(C)CCC[C@@]2(C)c3ccc(O)c(C(C)C)c3CCC21 (some centres undefined)	-6	29%	-9%	?	16µM*[quencher]	-11%
COc1ccccc1CN1CCC2(CCNCC2)CC1	1	3%	.	.	.	.
CC[n+]1ccc(C[n+]2ccccc2)c2ccccc21	-32*	50µM*	?	?	-14%	?
COCCn1c(SCCN2CCOCC2)nc2c1c(=O)[nH]c(=O)n2C	0	13µM*	-11%	-3%	-4%	0%
N#CCCn1nc(-c2ccc(Br)cc2)cc1Nc1ccccc1NC(=O)C(F)(F)F	-8	1%	-11%	?	20µM*[quencher]	15%
